# Paper PMC7862700, “An all-to-all approach to the identification of sequence-specific readers for epigenetic DNA modifications on cytosine”
# Key:
# Assay in all cases: DAPPL (digital affinity profiling via proximity ligation, sequencing); 10 mM Tris-HCl pH 7.5, 50 mM NaCl, 1 mM DTT, 4% glycerol, room temperature, 30 min; GST-TFs on glutathione beads, 16-mer random dsDNA library, 0.1% formaldehyde crosslink after washing; high values mean tight binding
# Details in all cases: protein: recombinant; tags: N-terminal GST; dsDNA, one strand shown
# FEV = molecular target: T1, FEV (Homo sapiens, UniProt Q99581 1-238)
# T1 sequence: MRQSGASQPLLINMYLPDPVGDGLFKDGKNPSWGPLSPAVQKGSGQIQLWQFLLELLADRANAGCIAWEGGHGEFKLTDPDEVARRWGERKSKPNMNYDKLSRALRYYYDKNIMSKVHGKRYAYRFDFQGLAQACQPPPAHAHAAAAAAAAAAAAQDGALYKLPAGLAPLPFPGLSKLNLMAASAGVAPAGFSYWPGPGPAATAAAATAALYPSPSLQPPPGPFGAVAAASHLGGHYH
# Method in brief: (§1)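 Pools of DNA-barcoded human transcription factors, expressed in yeast as GST fusions on glutathione beads and combined with a tag-only sample, were incubated with 200 nmole of a 16-mer random double-stranded DNA library. Incubation took 30 min at room temperature in Tris/NaCl/DTT/glycerol buffer and was followed by washing, 0.1% formaldehyde crosslinking, proximity ligation (BsaI/T4 ligase, 1 h, 37 °C), PCR amplification and sequencing on an Illumina NextSeq500. Binding signal is the ratio of a hexamer's read frequency for a factor to its frequency for the tag-only sample.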
# ETV5 = ETV5 (Homo sapiens, UniProt P41161 1-510)
# Method in brief: as §1
# SPIC = molecular target: T2, SPIC (Homo sapiens, UniProt Q8N5J4 1-248)
# T2 sequence: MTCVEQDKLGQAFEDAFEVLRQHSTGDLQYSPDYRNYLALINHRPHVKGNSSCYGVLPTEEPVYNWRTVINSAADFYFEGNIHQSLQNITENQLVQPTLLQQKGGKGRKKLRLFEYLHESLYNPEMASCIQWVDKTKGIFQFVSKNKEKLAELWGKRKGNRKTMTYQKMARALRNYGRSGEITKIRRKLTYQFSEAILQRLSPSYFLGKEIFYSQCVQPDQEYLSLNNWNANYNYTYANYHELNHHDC
# Method in brief: as §1
# ELF4 = ELF4 (Homo sapiens, UniProt Q99607 1-663)
# Method in brief: as §1
# ELK4 = molecular target: T3, ELK4 (Homo sapiens, UniProt P28324-2 1-405)
# T3 sequence: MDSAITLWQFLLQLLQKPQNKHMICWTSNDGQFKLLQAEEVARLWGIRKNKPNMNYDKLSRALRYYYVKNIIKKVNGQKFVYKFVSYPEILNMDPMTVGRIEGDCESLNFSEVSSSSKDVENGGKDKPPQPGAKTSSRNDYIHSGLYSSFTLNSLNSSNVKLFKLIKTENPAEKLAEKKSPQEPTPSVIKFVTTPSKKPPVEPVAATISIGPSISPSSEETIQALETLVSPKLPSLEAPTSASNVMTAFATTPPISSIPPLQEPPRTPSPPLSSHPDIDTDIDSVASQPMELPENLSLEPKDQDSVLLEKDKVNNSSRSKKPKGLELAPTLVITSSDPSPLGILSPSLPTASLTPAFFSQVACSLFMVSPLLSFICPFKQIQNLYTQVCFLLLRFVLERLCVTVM
# Method in brief: as §1
# ETV2 = molecular target: T4, ETV2 (Homo sapiens, UniProt O00321 1-342)
# T4 sequence: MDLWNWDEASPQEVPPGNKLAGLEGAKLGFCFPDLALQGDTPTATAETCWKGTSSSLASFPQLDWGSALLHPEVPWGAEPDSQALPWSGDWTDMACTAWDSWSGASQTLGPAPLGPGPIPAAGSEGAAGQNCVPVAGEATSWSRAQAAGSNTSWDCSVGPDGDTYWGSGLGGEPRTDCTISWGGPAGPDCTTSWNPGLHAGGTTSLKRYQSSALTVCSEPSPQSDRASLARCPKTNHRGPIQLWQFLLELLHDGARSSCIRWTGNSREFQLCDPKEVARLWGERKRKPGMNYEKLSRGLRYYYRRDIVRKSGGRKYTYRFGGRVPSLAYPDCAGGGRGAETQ
# Method in brief: as §1
# ELF3 = molecular target: T5, ELF3 (Homo sapiens, UniProt P78545 1-371)
# T5 sequence: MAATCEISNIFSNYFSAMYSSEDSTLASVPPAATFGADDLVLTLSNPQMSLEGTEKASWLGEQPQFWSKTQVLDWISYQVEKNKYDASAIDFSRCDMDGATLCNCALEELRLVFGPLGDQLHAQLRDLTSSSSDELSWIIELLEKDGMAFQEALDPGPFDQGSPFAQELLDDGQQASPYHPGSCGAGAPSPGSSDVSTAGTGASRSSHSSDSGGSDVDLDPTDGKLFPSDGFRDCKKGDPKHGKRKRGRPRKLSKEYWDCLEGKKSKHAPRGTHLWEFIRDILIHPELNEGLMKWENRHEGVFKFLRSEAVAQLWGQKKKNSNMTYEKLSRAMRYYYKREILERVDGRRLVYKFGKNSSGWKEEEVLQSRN
# Method in brief: as §1
# CRX = CRX (Homo sapiens, UniProt O43186 1-299)
# Method in brief: as §1
# ETV1 = ETV1 (Homo sapiens, UniProt P50549 1-477)
# Method in brief: as §1
# Sequence of ETV1 (P50549 whole entry): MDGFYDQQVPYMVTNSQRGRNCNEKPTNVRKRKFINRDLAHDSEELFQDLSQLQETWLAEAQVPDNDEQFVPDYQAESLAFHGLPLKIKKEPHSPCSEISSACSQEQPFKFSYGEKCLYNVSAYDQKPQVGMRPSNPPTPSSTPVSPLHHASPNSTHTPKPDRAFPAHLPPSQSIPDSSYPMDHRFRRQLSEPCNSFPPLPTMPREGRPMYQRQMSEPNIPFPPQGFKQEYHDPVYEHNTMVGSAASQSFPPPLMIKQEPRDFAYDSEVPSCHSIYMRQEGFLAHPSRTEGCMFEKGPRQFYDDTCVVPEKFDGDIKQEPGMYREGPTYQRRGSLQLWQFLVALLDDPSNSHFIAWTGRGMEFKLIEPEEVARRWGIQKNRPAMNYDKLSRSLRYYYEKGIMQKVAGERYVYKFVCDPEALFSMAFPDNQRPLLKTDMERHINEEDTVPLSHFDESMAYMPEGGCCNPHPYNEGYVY
# Sequence of ETV5 (P41161 whole entry): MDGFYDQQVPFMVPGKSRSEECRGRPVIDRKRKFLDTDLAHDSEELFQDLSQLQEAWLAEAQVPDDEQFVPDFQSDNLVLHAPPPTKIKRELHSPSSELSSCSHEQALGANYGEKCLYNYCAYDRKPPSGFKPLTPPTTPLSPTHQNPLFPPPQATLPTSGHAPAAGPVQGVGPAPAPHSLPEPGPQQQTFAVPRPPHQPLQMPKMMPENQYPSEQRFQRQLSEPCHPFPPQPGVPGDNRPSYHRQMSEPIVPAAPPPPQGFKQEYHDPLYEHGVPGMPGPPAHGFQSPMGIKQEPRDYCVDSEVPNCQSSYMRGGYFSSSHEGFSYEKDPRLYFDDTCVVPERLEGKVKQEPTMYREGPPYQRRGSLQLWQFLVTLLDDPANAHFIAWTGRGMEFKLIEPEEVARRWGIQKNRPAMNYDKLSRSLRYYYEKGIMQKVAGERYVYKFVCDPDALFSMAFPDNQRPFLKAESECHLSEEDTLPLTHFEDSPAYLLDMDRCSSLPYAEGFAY
# Sequence of ELF4 (Q99607 whole entry): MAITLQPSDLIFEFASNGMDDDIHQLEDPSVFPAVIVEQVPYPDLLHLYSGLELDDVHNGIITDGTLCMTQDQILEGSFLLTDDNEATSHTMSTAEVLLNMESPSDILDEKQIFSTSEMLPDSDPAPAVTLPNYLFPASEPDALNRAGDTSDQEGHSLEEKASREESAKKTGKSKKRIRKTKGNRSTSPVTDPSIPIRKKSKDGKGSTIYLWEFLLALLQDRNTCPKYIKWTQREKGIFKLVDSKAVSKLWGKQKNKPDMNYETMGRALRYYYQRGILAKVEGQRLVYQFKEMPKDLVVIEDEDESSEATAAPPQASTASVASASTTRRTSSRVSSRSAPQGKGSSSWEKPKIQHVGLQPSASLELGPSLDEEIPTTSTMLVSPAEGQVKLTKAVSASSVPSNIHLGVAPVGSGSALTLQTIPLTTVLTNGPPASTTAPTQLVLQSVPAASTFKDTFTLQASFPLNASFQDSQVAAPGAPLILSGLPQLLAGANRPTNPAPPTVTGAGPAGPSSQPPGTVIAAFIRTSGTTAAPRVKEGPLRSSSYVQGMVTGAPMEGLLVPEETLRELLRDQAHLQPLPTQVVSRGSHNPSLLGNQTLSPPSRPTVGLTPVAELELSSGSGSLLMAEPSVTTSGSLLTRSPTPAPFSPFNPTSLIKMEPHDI
# Sequence of CRX (O43186 whole entry): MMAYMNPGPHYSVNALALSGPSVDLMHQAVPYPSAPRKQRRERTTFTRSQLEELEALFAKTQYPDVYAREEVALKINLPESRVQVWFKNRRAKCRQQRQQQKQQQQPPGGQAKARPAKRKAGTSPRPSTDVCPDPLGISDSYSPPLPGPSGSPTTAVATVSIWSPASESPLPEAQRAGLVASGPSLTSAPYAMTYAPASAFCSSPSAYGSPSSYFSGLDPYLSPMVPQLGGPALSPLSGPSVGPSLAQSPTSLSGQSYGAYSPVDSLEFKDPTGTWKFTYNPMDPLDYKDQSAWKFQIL
Sequence,binding signal (FEV),binding signal (ETV5),binding signal (SPIC),binding signal (ELF4),binding signal (ELK4),binding signal (ETV2),binding signal (ELF3),binding signal (CRX),binding signal (ETV1)
TCCGTT,"1.71 fold enrichment (6-mer frequency, TF over GST control)","1.49 fold enrichment (6-mer frequency, TF over GST control)","1.62 fold enrichment (6-mer frequency, TF over GST control)","1.25 fold enrichment (6-mer frequency, TF over GST control)","1.48 fold enrichment (6-mer frequency, TF over GST control)","1.44 fold enrichment (6-mer frequency, TF over GST control)","1.35 fold enrichment (6-mer frequency, TF over GST control)","1.13 fold enrichment (6-mer frequency, TF over GST control)","1.36 fold enrichment (6-mer frequency, TF over GST control)"
ATAGGT,–,"1.08 fold enrichment (6-mer frequency, TF over GST control)","1.01 fold enrichment (6-mer frequency, TF over GST control)","1.01 fold enrichment (6-mer frequency, TF over GST control)","1.02 fold enrichment (6-mer frequency, TF over GST control)","1.11 fold enrichment (6-mer frequency, TF over GST control)","1.11 fold enrichment (6-mer frequency, TF over GST control)",–,"1.03 fold enrichment (6-mer frequency, TF over GST control)"
TCAGCA,"1.02 fold enrichment (6-mer frequency, TF over GST control)","1.05 fold enrichment (6-mer frequency, TF over GST control)","1.1 fold enrichment (6-mer frequency, TF over GST control)","1.1 fold enrichment (6-mer frequency, TF over GST control)","1 fold enrichment (6-mer frequency, TF over GST control)","1.04 fold enrichment (6-mer frequency, TF over GST control)","1.08 fold enrichment (6-mer frequency, TF over GST control)","1.01 fold enrichment (6-mer frequency, TF over GST control)","1.11 fold enrichment (6-mer frequency, TF over GST control)"
ACCTGA,"1.13 fold enrichment (6-mer frequency, TF over GST control)","1.07 fold enrichment (6-mer frequency, TF over GST control)","1 fold enrichment (6-mer frequency, TF over GST control)","1.15 fold enrichment (6-mer frequency, TF over GST control)","1.14 fold enrichment (6-mer frequency, TF over GST control)","1.02 fold enrichment (6-mer frequency, TF over GST control)","1.14 fold enrichment (6-mer frequency, TF over GST control)",–,"1.06 fold enrichment (6-mer frequency, TF over GST control)"
TGGACA,"1.1 fold enrichment (6-mer frequency, TF over GST control)","1.08 fold enrichment (6-mer frequency, TF over GST control)","1.05 fold enrichment (6-mer frequency, TF over GST control)","1.13 fold enrichment (6-mer frequency, TF over GST control)","1.03 fold enrichment (6-mer frequency, TF over GST control)","1.03 fold enrichment (6-mer frequency, TF over GST control)","1.15 fold enrichment (6-mer frequency, TF over GST control)",–,"1.03 fold enrichment (6-mer frequency, TF over GST control)"
CATGCC,"1.13 fold enrichment (6-mer frequency, TF over GST control)","1.13 fold enrichment (6-mer frequency, TF over GST control)","1.16 fold enrichment (6-mer frequency, TF over GST control)","1.16 fold enrichment (6-mer frequency, TF over GST control)","1.17 fold enrichment (6-mer frequency, TF over GST control)","1.08 fold enrichment (6-mer frequency, TF over GST control)","1.13 fold enrichment (6-mer frequency, TF over GST control)",–,"1.12 fold enrichment (6-mer frequency, TF over GST control)"
CACCAC,"1.19 fold enrichment (6-mer frequency, TF over GST control)","1.1 fold enrichment (6-mer frequency, TF over GST control)","1.3 fold enrichment (6-mer frequency, TF over GST control)","1.13 fold enrichment (6-mer frequency, TF over GST control)","1.22 fold enrichment (6-mer frequency, TF over GST control)","1.14 fold enrichment (6-mer frequency, TF over GST control)","1.24 fold enrichment (6-mer frequency, TF over GST control)",–,"1.16 fold enrichment (6-mer frequency, TF over GST control)"
ACTGAC,"1.26 fold enrichment (6-mer frequency, TF over GST control)","1.19 fold enrichment (6-mer frequency, TF over GST control)","1.24 fold enrichment (6-mer frequency, TF over GST control)","1.23 fold enrichment (6-mer frequency, TF over GST control)","1.11 fold enrichment (6-mer frequency, TF over GST control)","1.3 fold enrichment (6-mer frequency, TF over GST control)","1.14 fold enrichment (6-mer frequency, TF over GST control)",–,"1.25 fold enrichment (6-mer frequency, TF over GST control)"
CCGGCC,"1.54 fold enrichment (6-mer frequency, TF over GST control)","1.17 fold enrichment (6-mer frequency, TF over GST control)","1.32 fold enrichment (6-mer frequency, TF over GST control)","1.08 fold enrichment (6-mer frequency, TF over GST control)","1.27 fold enrichment (6-mer frequency, TF over GST control)","1.22 fold enrichment (6-mer frequency, TF over GST control)","1.14 fold enrichment (6-mer frequency, TF over GST control)",–,"1.27 fold enrichment (6-mer frequency, TF over GST control)"
ACGACA,"1.14 fold enrichment (6-mer frequency, TF over GST control)","1.11 fold enrichment (6-mer frequency, TF over GST control)","1.18 fold enrichment (6-mer frequency, TF over GST control)","1.22 fold enrichment (6-mer frequency, TF over GST control)","1.16 fold enrichment (6-mer frequency, TF over GST control)","1.1 fold enrichment (6-mer frequency, TF over GST control)","1.22 fold enrichment (6-mer frequency, TF over GST control)",–,"1.18 fold enrichment (6-mer frequency, TF over GST control)"
CAATCA,"1.11 fold enrichment (6-mer frequency, TF over GST control)","1.15 fold enrichment (6-mer frequency, TF over GST control)","1.19 fold enrichment (6-mer frequency, TF over GST control)","1.16 fold enrichment (6-mer frequency, TF over GST control)","1.04 fold enrichment (6-mer frequency, TF over GST control)","1.15 fold enrichment (6-mer frequency, TF over GST control)","1.12 fold enrichment (6-mer frequency, TF over GST control)",–,"1.13 fold enrichment (6-mer frequency, TF over GST control)"
GGATGC,"1.29 fold enrichment (6-mer frequency, TF over GST control)","1.27 fold enrichment (6-mer frequency, TF over GST control)","1.2 fold enrichment (6-mer frequency, TF over GST control)","1.09 fold enrichment (6-mer frequency, TF over GST control)","1.13 fold enrichment (6-mer frequency, TF over GST control)","1.06 fold enrichment (6-mer frequency, TF over GST control)","1.13 fold enrichment (6-mer frequency, TF over GST control)",–,"1.2 fold enrichment (6-mer frequency, TF over GST control)"
CCCACC,"1.17 fold enrichment (6-mer frequency, TF over GST control)","1.16 fold enrichment (6-mer frequency, TF over GST control)","1.21 fold enrichment (6-mer frequency, TF over GST control)","1.19 fold enrichment (6-mer frequency, TF over GST control)","1.26 fold enrichment (6-mer frequency, TF over GST control)","1.15 fold enrichment (6-mer frequency, TF over GST control)","1.41 fold enrichment (6-mer frequency, TF over GST control)",–,"1.14 fold enrichment (6-mer frequency, TF over GST control)"
GTCCCC,"1.18 fold enrichment (6-mer frequency, TF over GST control)","1.27 fold enrichment (6-mer frequency, TF over GST control)","1.26 fold enrichment (6-mer frequency, TF over GST control)","1.2 fold enrichment (6-mer frequency, TF over GST control)","1.26 fold enrichment (6-mer frequency, TF over GST control)","1.22 fold enrichment (6-mer frequency, TF over GST control)","1.38 fold enrichment (6-mer frequency, TF over GST control)",–,"1.29 fold enrichment (6-mer frequency, TF over GST control)"
TTCAGT,"1.01 fold enrichment (6-mer frequency, TF over GST control)","1.05 fold enrichment (6-mer frequency, TF over GST control)","1.11 fold enrichment (6-mer frequency, TF over GST control)","1.11 fold enrichment (6-mer frequency, TF over GST control)","1.1 fold enrichment (6-mer frequency, TF over GST control)","1.08 fold enrichment (6-mer frequency, TF over GST control)","1.08 fold enrichment (6-mer frequency, TF over GST control)",–,"1.07 fold enrichment (6-mer frequency, TF over GST control)"
